Test results published in PubChem BioAssay (NCATS).
Results filed as inconclusive are left out. Active and inactive are the calls of the source. The call rests on the fitted dose curve; in most records, active means well fitted curve in the direction sought with a large enough effect; inconclusive means small, poorly fitted or top-dose-only effect, or another doubt; inactive means no such curve, though single readings can be large; an effect the other way counts as inactive or inconclusive. *1 amine or outer side, *2 acyl side, *3 side chain or, on linkers, in order; H or OH if unused. Where a SMILES comes first, the peptide text is derived from it. [ ]: non-standard residue; d: D form. The star is where a group is joined. ξ: configuration not given here. X9 = CCC(C)(N*)C(=O)C1CC[C@@H](C(=O)N[C@@H](Cc2ccccc2)C(=O)NCC(=O)O)N1; X8 = O=C([C@@H]1CC(O)CN1[*:1])[*:2]; aIle = CC[C@@H](C)[C@H](N)C(=O)O; Thr(3ξ) = CC(O)[C@H](N)C(=O)O; Hexanoyl = CCCCCC(=O)*; ξIva = CCC(C)(N)C(=O)O; Aib = CC(C)(N)C(=O)O

Columns and labels:
[1] = target: Glutathione peroxidase 1 (Homo sapiens) (UniProt P07203); assay: Primary qHTS Assay for Inhibitors of Recombinant Selenoprotein Glutathione Peroxidase 1 (GPX1) (AID 1845191); conditions: recombinant GPX1, GR-coupled NADPH fluorescence, 15 min; series mostly up to 27.7 µM; further: nearly all actives have a fitted effect of over 65% in size; on activity, negative = inhibition: on the % scale 0 is the no-effect control and ±100 the full control effect
How it was run: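 GR-coupled assay: compounds preincubated 30 min at room temperature with GPX1, then reaction started with CHP; final 10 nM GPX1, 1 mM GSH, 0.5 mM CHP, 0.5 mM NADPH, 100 nM GR, 0.01% BSA, pH 7.5 Tris buffer. NADPH fluorescence (340/450 nm) read at 0 and 15 min.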

[2] = target: Phospholipid hydroperoxide glutathione peroxidase GPX4 (Homo sapiens) (UniProt P36969); assay: Primary qHTS Assay for Inhibitors of Recombinant Selenoprotein Glutathione Peroxidase 4 (GPX4) (AID 1845192); conditions: recombinant GPX4, GR-coupled NADPH fluorescence, 15 min; series mostly up to 27.8 µM; further: nearly all actives have a fitted effect of over 65% in size; on activity change, negative = inhibition: on the % scale 0 is the no-effect control and ±100 the full control effect
How it was run: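 GR-coupled assay: recombinant GPX4 preincubated 30 min with compound at room temperature; final 200 nM GPX4, 1 mM GSH, 0.5 mM cumene hydroperoxide, 0.5 mM NADPH, 100 nM GR, 0.01% BSA, pH 7.5 Tris. NADPH fluorescence (340/450 nm) read at 0 and 15 min.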

[3] = target: Luciferin 4-monooxygenase (Photinus pyralis) (UniProt P08659); assay: Primary firefly luciferase (FLuc) qHTS assay for identification of artifact compounds. (AID 1845220); conditions: purified firefly luciferase, luminescence, 5 min; series mostly up to 54.1 µM; further: nearly all actives have a fitted effect of over 60% in size;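 on activity change, negative = inhibition: plate controls were DMSO vehicle for no effect and no enzyme for full effect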
How it was run: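 Titrated compounds were incubated 15 min at RT, protected from light, with luciferin and ATP at 10 uM; reaction started with 10 nM FLuc, luminescence imaged at 5 min, and concentration-response fitted by Hill equation.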

[4] = Primary fluorescence-based thiol-reactive (MSTI) qHTS assay for identification of artifact compounds. (AID 1845221); conditions: MSTI thiol-reactivity probe, 1 h; series mostly up to 53.8 µM; further: nearly all actives have a fitted effect of over 65% in size; further: potency means the concentration at half of the fitted maximal effect;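 on activity change, negative = thiol reactive: thiol-reactive compounds lower the probe fluorescence signal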
How it was run: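 Reactivity toward the thiol probe MSTI (4 uM) is scored by fluorescence at Ex/Em 525/598 nm after 1 h at room temperature. Acetyl-MSTI and MSTI define the activity scale.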

[5] = system: Nanoluciferase (engineered Oplophorus gracilirostris luciferase); assay: Primary Nanoluciferase (NLuc) qHTS assay for identification of artifact compounds. (AID 1845222); conditions: NLuc-conditioned medium, Nano-Glo luminescence, 5 min; series mostly up to 54.1 µM;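 further: NLuc secreted into diluted conditioned medium of S16 cells; 0% = DMSO and -100% = no enzyme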
How it was run: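 qHTS format, against NLuc in S16 cell-conditioned medium. Nano-Glo substrate 1:100 was added after 15 min at room temperature. Luminescence was taken after a further 5 min.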

[6] = Primary redox qHTS assay for identification of artifact compounds. (AID 1845223); conditions: Amplex Red/HRP redox cycling with DTT, fluorescence; series mostly up to 53.8 µM;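 further: 0% = DMSO and 100% = reference compound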
How it was run: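 Amplex Red (25 uM) and HRP (250 mU/mL) in HBSS, with compounds for 15 min, then 250 uM DTT for 30 min, room temperature, dark. Fluorescence 525/598 nm read; normalized to DMSO and 10 uM DA3003; Hill fit.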

Phospholipid hydroperoxide glutathione peroxidase GPX4 (Homo sapiens), sequence (P36969 whole entry, looked up): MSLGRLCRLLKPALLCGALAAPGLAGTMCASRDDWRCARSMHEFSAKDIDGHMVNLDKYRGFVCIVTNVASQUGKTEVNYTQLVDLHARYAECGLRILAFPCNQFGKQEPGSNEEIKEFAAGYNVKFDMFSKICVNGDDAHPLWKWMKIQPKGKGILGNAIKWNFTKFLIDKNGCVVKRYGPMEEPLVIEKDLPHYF
Glutathione peroxidase 1 (Homo sapiens), sequence (P07203 whole entry, looked up): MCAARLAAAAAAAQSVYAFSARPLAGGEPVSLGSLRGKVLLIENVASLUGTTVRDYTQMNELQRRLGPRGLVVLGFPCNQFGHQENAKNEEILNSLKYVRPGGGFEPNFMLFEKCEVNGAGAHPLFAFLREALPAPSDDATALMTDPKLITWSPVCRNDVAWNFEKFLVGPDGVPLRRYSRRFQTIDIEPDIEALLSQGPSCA

CC1(C(=O)O)CCCC2(C)C3CCC4CC3(CCC12)CC4(O)CO (configuration not stated)
inactive: Potency [1] | Potency [2] | Potency [3] | Potency [4] | Potency [5] | Potency [6]

CC1=CC(=O)CC(C)(C)[C@@]1(O)/C=C/C(C)O[C@@H]1O[C@H](CO)[C@@H](O)[C@H](O)[C@H]1O (some centres not stated)
inactive: Potency [1] | Potency [2] | Potency [3] | Potency [4] | Potency [5] | Potency [6]

CC(=O)OCC1=CCC2C(C)(C)CCCC2(C)C12CCC(C)(CC(=O)O)O2 (configuration not stated)
inactive: Potency [1] | Potency [2] | Potency [3] | Potency [4] | Potency [5] | Potency [6]

CC(C)(O)/C=C/C(=O)[C@](C)(O)[C@H]1[C@H](O)C[C@@]2(C)[C@@H]3CC=C4[C@@H](C=C(O[C@@H]5O[C@H](CO)[C@@H](O)[C@H](O)[C@H]5O)C(=O)C4(C)C)[C@]3(C)C(=O)C[C@]12C
inactive: Potency [1] | Potency [2] | Potency [3] | Potency [4] | Potency [5] | Potency [6]

CC(C)=C1CC2[C@](C)(CC[C@@H](OC(=O)C3(C)OC3C)[C@@]2(C)O)CC1=O (some centres not stated)
inactive: Potency [1] | Potency [2] | Potency [3] | Potency [4] | Potency [5] | Potency [6]

CC1=C2C[C@H]3OC(=O)[C@H](O)[C@@]4(O)[C@@H](C)[C@@H](O)[C@H](O)C([C@@]2(C)[C@H](O)[C@@H](O)C1)[C@@]34C (some centres not stated)
inactive: Potency [1] | Potency [2] | Potency [3] | Potency [4] | Potency [5] | Potency [6]

CC1CC(=O)[C@]2(O)C(C(=O)OCCc3ccc(O)c(O)c3)=CO[C@@H](O[C@@H]3O[C@H](CO)[C@@H](O)[C@H](O)[C@H]3O)[C@H]12 (some centres not stated)
active: Potency [4] 2.92 µM
inactive: Potency [1] | Potency [2] | Potency [3] | Potency [5] | Potency [6]

C=Cc1ccc(O[C@@H]2O[C@H](CO[C@@H]3O[C@@H](C)[C@H](O)[C@@H](O)[C@H]3O)[C@@H](O)[C@H](O)[C@H]2O)cc1
inactive: Potency [1] | Potency [2] | Potency [3] | Potency [5] | Potency [6]
active: Potency [4] 11.6 µM

CCCCCC(=O)N1CCC[C@H]1C(=O)N[C@@H](Cc1ccc(O)cc1)C(=O)OC (Hexanoyl-Pro-Tyr-OMe)
inactive: Potency [1] | Potency [2] | Potency [3] | Potency [4] | Potency [5] | Potency [6]

C/C(=C\CCC1(C)C2CC3C(C2)C31C)C(=O)O (configuration not stated)
inactive: Potency [1] | Potency [2] | Potency [3] | Potency [4] | Potency [5] | Potency [6]

CC1=CCC2C(C)(C)CCCC2(C)C1CC12OC1C(O)C(CO)=CC2O (configuration not stated)
inactive: Potency [1] | Potency [2] | Potency [3] | Potency [4] | Potency [5] | Potency [6]

CC1(CO)CCCC2(C)C1C(OC(=O)c1ccccc1)CC1C(=O)OCC12O (configuration not stated)
inactive: Potency [1] | Potency [2] | Potency [3] | Potency [4] | Potency [5] | Potency [6]

C=C(C)[C@@]1(O)C[C@@]2(C)C(=CC1=O)CC[C@@H](O)[C@@H]2C
inactive: Potency [1] | Potency [2] | Potency [3] | Potency [4] | Potency [5] | Potency [6]

C/C(=C\CC[C@H](CO)[C@@H]1CC[C@]2(C)C3=C(CC[C@@]12C)[C@@]1(C)CCC(=O)C(C)(C)C1CC3)C(=O)O (some centres not stated)
inactive: Potency [1] | Potency [2] | Potency [3] | Potency [4] | Potency [5] | Potency [6]

C/C=C/C(=O)OC1/C=C/C(O)C(OC(C)=O)CCC(=O)OC1C (configuration not stated)
inactive: Potency [1] | Potency [2] | Potency [3] | Potency [4] | Potency [5] | Potency [6]

COc1cc2c(cc1O)CC(O)(CO)C(CO)C2c1ccc(OC2OC(CO)C(O)C(O)C2O)c(OC)c1 (configuration not stated)
inactive: Potency [1] | Potency [2] | Potency [3] | Potency [5] | Potency [6]
active: Potency [4] 10.3 µM

CC(CCc1ccc(O)cc1)O[C@@H]1O[C@H](CO[C@@H]2OC(CO)[C@H](O)[C@H]2O)[C@@H](O)[C@H](O)[C@H]1O (some centres not stated)
inactive: Potency [1] | Potency [2] | Potency [3] | Potency [4] | Potency [5] | Potency [6]

CC(C)c1ccc2c(c1)C(O)CC1C(C)(CO)CCCC21C (configuration not stated)
inactive: Potency [1] | Potency [2] | Potency [3] | Potency [4] | Potency [5] | Potency [6]

COc1c2cc(c(O)c1OC)CCCCC(O)CCc1ccc(O)c-2c1 (configuration not stated)
inactive: Potency [1] | Potency [2] | Potency [3] | Potency [4] | Potency [5] | Potency [6]

CC(=O)[C@@H]1C[C@H](C(C)(C)O[C@@H]2O[C@H](CO)[C@@H](O)[C@H](O)[C@H]2O)CC[C@@]2(CO)OC(=O)C[C@@H]12
inactive: Potency [1] | Potency [2] | Potency [3] | Potency [4] | Potency [5] | Potency [6]

C=C1CC[C@@H]2[C@](C)(CO)[C@H](O[C@@H]3O[C@H](CO)[C@@H](O)[C@H](O)[C@H]3O)CC[C@@]2(C)[C@@H]1C/C=C1/C(=O)OC[C@H]1O
active: Potency [4] 6.53 µM
inactive: Potency [1] | Potency [2] | Potency [3] | Potency [5] | Potency [6]

CC[C@@H](C)[C@H](NC(=O)C(C)(C)NC(=O)[C@H](CCC(N)=O)NC(=O)C(C)(CC)NC(=O)[C@H](Cc1c[nH]c2ccccc12)NC(C)=O)C(=O)N[C@H](C(=O)NC(C)(C)C(=O)N[C@@H](CC(C)C)C(=O)NC(C)(C)C(=O)N1CCC[C@H]1C(=O)N[C@@H](CCC(N)=O)C(=O)NC(C)(C)C(=O)N1CC(O)C[C@H]1C(=O)NC(C)(CC)C(=O)C1CC[C@@H](C(=O)N[C@@H](Cc2ccccc2)C(=O)NCC(=O)O)N1)C(C)O (some centres not stated) (Ac-W[ξIva]Q[Aib][aIle][Thr(3ξ)][Aib]L[Aib]PQ[Aib][X8]-X9)
inactive: Potency [1] | Potency [2] | activity change, negative = inhibition [3] -13.1% [at 6.45 µM] | activity change, negative = thiol reactive [4] -2.24% [at 6.41 µM] | activity, negative = inhibition [5] -3.07% [at 6.45 µM] | redox activity (% of DA3003) [6] 8.28% [at 6.41 µM]
